According to PubChem BioAssay:
Calls of active or inactive are those of the source. No rule for the calls is given here.

Tested on: Aerobactin synthetase IucA (Klebsiella pneumoniae, hypervirulent)
Assay: IucA enzyme inhibition, biochemical, LOPAC library, absorbance readout (AID 1346212);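 also: 100% = no compound wells and 0% = no enzyme wells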
Settings: IucA enzyme assay, absorbance (OD) readout; hits give low values;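 tested at 8 µM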

With `CN1CCc2ccccc2Cc2[nH]c3ccccc3c2CC1` as the molecule, how does the remaining activity read?
Its remaining activity is 107% (inactive).

With `CC1=C(/C=C/C(C)=C/C=C/C(C)=C/C=C/C=C(C)/C=C/C=C(C)/C=C/C2=C(C)C(=O)[C@@H](O)CC2(C)C)C(C)(C)C[C@H](O)C1=O` as the molecule, how does the remaining activity read?
The remaining activity was 107% (inactive).

With `N[C@H](CO)C(=O)O` as the molecule, how does the remaining activity read?
Its remaining activity is 106% (inactive).

Which remaining activity does the source give for `N[C@@H](CCCC(=O)O)C(=O)O` here?
Its remaining activity is 110% (inactive).

How did the remaining activity turn out when `N#CC(C#N)=C(N)/C(C#N)=C/c1cc(O)c(O)c(O)c1` was run?
The remaining activity was 87.7% (inactive).

With `Clc1ccc(Cn2c(CN3CCCC3)nc3ccccc32)cc1` as the molecule, how does the remaining activity read?
Its remaining activity is 115% (inactive).

Which remaining activity does the source give for `COCCCC/C(=N\OCCN)c1ccc(C(F)(F)F)cc1` here?
The remaining activity was 100% (inactive).

For `FC(F)(F)c1cc(CO[C@H]2CCCN[C@H]2c2ccccc2)cc(C(F)(F)F)c1`, which remaining activity is on record?
Its remaining activity is 107% (inactive).

How did the remaining activity turn out when `CN1CCc2c(cc(O)c(O)c2Cl)C(c2cccc(Cl)c2)C1` (stereo not given) was run?
The remaining activity was 96.8% (inactive).

With `N[C@@H](Cc1ccc(O)c(I)c1)C(=O)O` as the molecule, how does the remaining activity read?
Its remaining activity is 121% (inactive).

With `CO/N=C(\C(=O)N[C@@H]1C(=O)N2C(C(=O)O)=C(COC(C)=O)CS[C@H]12)c1csc(N)n1` (stereo in doubt) as the molecule, how does the remaining activity read?
Its remaining activity is 123% (inactive).

For `NC(N)=NCc1cccc(I)c1`, which remaining activity is on record?
Its remaining activity is 118% (inactive).

Which remaining activity does the source give for `CC#CCOC(=O)c1c(C)nc2sc3c(c2c1N)CCC(O)C3` (stereo not given) here?
The remaining activity was 113% (inactive).

For `CC(N)(Cc1ccc(O)cc1)C(=O)O` (stereo not given), which remaining activity is on record?
The remaining activity was 106% (inactive).

Which remaining activity does the source give for `CC(C)NC[C@@H](O)COc1ccc(CC(N)=O)cc1` here?
The remaining activity was 117% (inactive).

How did the remaining activity turn out when `Oc1ccc(Cn2cc[nH]c2=S)cc1` was run?
Its remaining activity is 102% (inactive).

How did the remaining activity turn out when `CC(=O)Oc1cc(C(C)C)c(OCCN(C)C)cc1C` was run?
Its remaining activity is 118% (inactive).

Which remaining activity does the source give for `Oc1cc(O)cc(/C=C/c2ccc(O)c(O)c2)c1` here?
Its remaining activity is 125% (inactive).

How did the remaining activity turn out when `CC(C)COC(=O)OCN1C(=O)CN(CCN2CC(=O)N(COC(=O)OCC(C)C)C(=O)C2)CC1=O` was run?
Its remaining activity is 96.8% (inactive).

For `COC(=O)c1c(C)[nH]c(C)c1C(=O)c1ccccc1Cc1ccccc1`, which remaining activity is on record?
Its remaining activity is 96.6% (inactive).

Which remaining activity does the source give for `CC1=C(C(=O)O)N2C(=O)[C@@H](NC(=O)[C@H](N)c3ccccc3)[C@H]2SC1` here?
The remaining activity was 118% (inactive).

For `Nc1ncnc2c1ncn2[C@@H]1O[C@H](COP(=O)(O)OP(=O)(O)OP(=O)(O)OP(=O)(O)OC[C@@H]2O[C@H](n3cnc4c(N)ncnc43)C(O)[C@@H]2O)[C@H](O)C1O` (stereo not given in full), which remaining activity is on record?
The remaining activity was 91.8% (inactive).

With `NC(=O)c1cn(Cc2c(F)cccc2F)nn1` as the molecule, how does the remaining activity read?
Its remaining activity is 117% (inactive).

`O=c1ccn([C@@H]2O[C@H](COP(=O)(O)OP(=O)(O)O)[C@@H](O)[C@H]2O)c(=O)[nH]1` was tested. Which remaining activity did it give?
Its remaining activity is 106% (inactive).

How did the remaining activity turn out when `N#Cc1c(-c2ccccc2)no[n+]1[O-]` was run?
Its remaining activity is 125% (inactive).

Which remaining activity does the source give for `COc1cc2c(cc1O)CC[C@@H]1[C@@H]2CC[C@]2(C)[C@@H](O)CC[C@@H]12` here?
Its remaining activity is 116% (inactive).

With `C[C@@]12C(=O)OC(=O)[C@]1(C)[C@H]1CC[C@@H]2O1` as the molecule, how does the remaining activity read?
Its remaining activity is 118% (inactive).

Which remaining activity does the source give for `N=c1ccn2c(n1)O[C@H]1[C@H](O)[C@@H](CO)O[C@H]12` here?
Its remaining activity is 95.9% (inactive).

`CCCCCCCCCCCCCCCCCCNC(=O)OCC(COP(=O)([O-])OCC[n+]1ccsc1)OC` (stereo not given) was tested. Which remaining activity did it give?
Its remaining activity is 126% (inactive).

How did the remaining activity turn out when `CC(C)(C)c1onc(OCP(=O)(O)O)c1CC(N)C(=O)O` (stereo not given) was run?
Its remaining activity is 112% (inactive).

For `NC(N)=NC(=O)Cc1c(Cl)cccc1Cl`, which remaining activity is on record?
The remaining activity was 119% (inactive).

`O=C(c1ccc(OCCCc2cnc[nH]2)cc1)C1CC1` was tested. Which remaining activity did it give?
Its remaining activity is 100% (inactive).

With `c1cc(CN2CCCCC2)cc(OCCCNc2nc3ccccc3s2)c1` as the molecule, how does the remaining activity read?
Its remaining activity is 101% (inactive).

For `CC(C)NC[C@@H](O)c1ccc(O)c(O)c1`, which remaining activity is on record?
The remaining activity was 119% (inactive).

Which remaining activity does the source give for `CN1CC[C@]2(CCN3CCc4c(oc5ccccc45)[C@@H]3C2)N(C)C1=O` here?
The remaining activity was 109% (inactive).

For `COc1ccc2c(c1)c(CC(=O)O)c(C)n2Cc1ccc(Cl)cc1`, which remaining activity is on record?
Its remaining activity is 99.3% (inactive).

Which remaining activity does the source give for `C[N+]1(C)[C@@H]2CC(OC(=O)[C@H](CO)c3ccccc3)C[C@H]1[C@@H]1O[C@@H]12` (stereo not given in full) here?
Its remaining activity is 112% (inactive).

With `CN(C)c1nc(N)c(C(=O)N=C(N)N)nc1Cl` as the molecule, how does the remaining activity read?
Its remaining activity is 119% (inactive).

`O=C(O)C1CCCN(CCC=C(c2ccccc2)c2ccccc2)C1` (stereo not given) was tested. Which remaining activity did it give?
The remaining activity was 86.8% (inactive).

With `CC[C@H]1CN2CCc3cc(OC)c(OC)cc3[C@@H]2C[C@@H]1C[C@H]1NCCc2cc(OC)c(OC)cc21` as the molecule, how does the remaining activity read?
Its remaining activity is 123% (inactive).
